FLuc counter: counter-screen for miR-21 project: firefly luciferase inhibitors or activators; P08659; purified FLuc, Km substrates, luminescence inhibition; Potency, µM (doses to about 57.5 µM), for the others: at the highest dose activity change, negative = inhibition, usual class: inhibitors; 360,000 compounds, 6.9% hits;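 also: plate controls were vehicle for no effect and reference inhibitor for full effect; nearly all actives have a fitted effect of over 55% in size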
Target sequence (P08659 whole entry, looked up): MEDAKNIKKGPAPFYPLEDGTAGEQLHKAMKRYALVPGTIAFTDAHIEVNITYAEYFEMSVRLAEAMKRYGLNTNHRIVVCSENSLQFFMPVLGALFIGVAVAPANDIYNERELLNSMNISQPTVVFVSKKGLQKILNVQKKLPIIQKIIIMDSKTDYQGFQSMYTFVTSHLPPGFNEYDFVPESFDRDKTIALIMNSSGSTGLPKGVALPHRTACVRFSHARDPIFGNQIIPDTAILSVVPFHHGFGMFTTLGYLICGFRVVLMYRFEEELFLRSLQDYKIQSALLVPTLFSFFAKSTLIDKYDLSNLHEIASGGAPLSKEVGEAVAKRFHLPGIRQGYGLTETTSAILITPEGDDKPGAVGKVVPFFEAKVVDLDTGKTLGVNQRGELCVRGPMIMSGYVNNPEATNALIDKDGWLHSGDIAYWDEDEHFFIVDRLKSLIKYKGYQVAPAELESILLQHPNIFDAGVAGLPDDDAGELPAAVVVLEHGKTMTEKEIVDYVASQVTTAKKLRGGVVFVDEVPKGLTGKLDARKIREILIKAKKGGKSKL
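Biochemical qHTS of compounds, final roughly 60 µM downward over six points, against 10 nM purified firefly luciferase using Km concentrations of substrates (10 uM D-luciferin, 10 uM ATP) in Tris acetate pH 7.5 buffer; luminescence output.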
ELG1 genotox: induces genotoxicity in HEK293T cells with luciferase-tagged ELG1; HEK293T ELG1-luciferase reporter, luminescence, 16 h; Potency, µM (highest dose often 46 µM), for the others: at the highest dose activity change, positive = activation, usual class: activators; 330,000 compounds, 1.3% hits; AID 504466; also: % of control where 0% means no effect; nearly all actives have a fitted effect of over 60% in size
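After overnight (16 hr) compound treatment at 37 °C, ELG1-luciferase HEK293T cells were lysed with ONE-Glo; luminescence quantified 30 min later at room temperature.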
SMN2 splice enh: increases expression of the SMN2 splice variant; HEK293 SMN2-luciferase splicing reporter, luminescence, 30-36 h; Potency, µM (highest dose often 46.1 µM), for the others: at the top dose activity change, positive = activation, hits mostly activators; 210,000 compounds, 2.8% hits; AID 1458; also: % of control where 0% means no effect; nearly all actives have a fitted effect of over 55% in size
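HEK293 cells carry an SMN2 […]–luciferase reporter in which exon 7 inclusion puts luciferase in frame. Cells were plated 10-12 h before compound addition, then incubated 30-36 h at 37C. ONE-Glo luminescence was read; sodium butyrate at 4.5 mM final served as control.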
uPA surface inh: cell surface uPA generation inhibition. cell surface uPA generation assay, qHTS. Potency, µM (highest dose often 38.3 µM), inactives show at the top dose activity change, negative = inhibition, hits mostly inhibitors. 330,000 compounds, 0.31% hits. AID 540303; active = well fitted inhibition curve with a large enough effect; inconclusive = small, poorly fitted or top-dose-only effect; inactive = no such curve, though single readings can be large or run the other way; tested in mouse RAW 264.7 cells; also: % is scaled to controls: 0 for no effect and ±100 for the full control effect; nearly all actives have a fitted effect of over 55% in size
NPC1 promoter act: NPC1 promoter activation. Huh7 NPC1 promoter luciferase reporter, 24 h. Potency, µM (top dose mostly 9.22 µM), inactives show at the top dose activation, hits mostly activators. 320,000 compounds, 2.4% hits. AID 485313; also: % of control where 0% means no effect; nearly all actives have a fitted effect of over 60% in size
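Huh7 reporter cells (NPC1 promoter driving luciferase) are dosed with compound for 24 h at 37 °C, 5% CO2; luciferase detection reagent is then added and luminescence measured after 10 min at ambient temperature.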
Rab9 prom act: activators of Rab9 promoter | AID 485297 | Huh7 Rab9 promoter-luciferase reporter, luminescence, 24 h | 320,000 compounds, 2.8% hits | Potency, µM (doses to about 9.22 µM), for inactives: top-dose activation, negative = inhibition, actives largely listed as activators; also: % of control where 0% means no effect; nearly all actives have a fitted effect of over 60% in size
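Rab9 promoter-driven luciferase in stably transfected Huh7 cells; 1500 cells/well rested 2 h, exposed to compound in DMSO for 24 h at 37 °C, 5% CO2. Luminescence read 10 min after adding luciferase reagent at ambient temperature.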
An asterisk follows results filed as active; [ ] = another dose, or the depositor's remark. Rows were chosen to be rich in hits. Some 7.3% of all compounds tested hit in one or more screens of this group. Unless noted, calls follow the shape of the dose curve; as a rule, active = well fitted curve in the direction sought with a large enough effect; inconclusive = small, poorly fitted or top-dose-only effect, or another doubt; inactive = no such curve, though single readings can be large; an effect the other way counts as inactive or inconclusive. Potency is read from the fitted curve at half-maximal effect.

Screening Cc1cc(C)cc(N2C(=O)NC(=O)/C(=C\c3cc(C)n(C)c3C)C2=O)c1 returned FLuc counter 2%, ELG1 genotox 7%, SMN2 splice enh 0%, uPA surface inh 1%, NPC1 promoter act -1% and Rab9 prom act -1%.
CCOc1ccc(C(=O)Nc2cccc(C(=O)OCc3cc(=O)n4nc(C5CC5)sc4n3)c2)cc1 was read as FLuc counter 1.9µM*.
`Cc1ccc2c(c1)COc1c3ccc(C(=O)NCC4CC4)cc3nn1-2` gave FLuc counter 5.4µM*, ELG1 genotox 9%, uPA surface inh inconclusive, NPC1 promoter act 1.3µM* and Rab9 prom act inconclusive.
Screening COC(=O)C1(C)C=C2C(=C(C)C(=O)C2C)CN1 (stereo unspecified) returned SMN2 splice enh -3%.
O=C(NCc1ccccc1)c1noc2c1CCCCC2 was read as FLuc counter 21µM*, ELG1 genotox inconclusive, SMN2 splice enh 25µM*, uPA surface inh inconclusive, NPC1 promoter act 3.5µM* and Rab9 prom act 1.6µM*.
For O=c1[nH]c(=S)[nH]c(O)c1N=Nc1cc2c(cc1[N+](=O)[O-])OCO2 the results were FLuc counter inconclusive, ELG1 genotox 0%, SMN2 splice enh 8%, uPA surface inh -6%, NPC1 promoter act -4% and Rab9 prom act 10%.
For CCN1C(=O)C(=Cc2ccc(C)s2)C(=O)N(CC)C1=S the results were FLuc counter inconclusive, ELG1 genotox inconclusive, SMN2 splice enh 20µM*, uPA surface inh -1%, NPC1 promoter act inconclusive and Rab9 prom act 18%.
`COc1ccc(N=Cc2c(O)n(Cc3ccccc3)c(=S)[nH]c2=O)c(OC)c1` gave FLuc counter 1.2µM*, ELG1 genotox inconclusive, uPA surface inh 2%, NPC1 promoter act inconclusive and Rab9 prom act inconclusive.
COC(=O)C1=CO[C@@H](C)[C@@H]2CN3CC[C@]4(C(=O)Nc5c4ccc(OC)c5OC)[C@H]3C[C@H]12 was read as SMN2 splice enh -1%.
Screening C=CCc1ccc(OCCn2nnc3ccccc32)c(OC)c1 returned FLuc counter 11µM*, ELG1 genotox 16µM*, uPA surface inh -15%, NPC1 promoter act 2.8µM* and Rab9 prom act 4µM*.
COc1ccccc1-n1c(-c2ccc(C)cc2)nc2ccccc2c1=O was read as FLuc counter 13µM*, ELG1 genotox 14%, uPA surface inh -2%, NPC1 promoter act -3% and Rab9 prom act -1%.
Screening O=C(N/N=C/c1c(O)n(Cc2ccco2)c(=O)[nH]c1=O)c1ccccc1O returned FLuc counter 15µM*, ELG1 genotox 0%, uPA surface inh 1%, NPC1 promoter act 2% and Rab9 prom act -1%.
Screening Cc1ccc(S(=O)ON2CCC(C(=O)O)(c3ccccc3)CC2)cc1 (stereo unspecified) returned SMN2 splice enh -1%[9.22 µM].
O=C(O)Cn1cc(/C=C2\C(=O)NC(=O)N(Cc3ccco3)C2=O)c2ccccc21 was read as FLuc counter 17µM*, ELG1 genotox -14%, SMN2 splice enh 0%, uPA surface inh -12%, NPC1 promoter act -2% and Rab9 prom act -2%.
Cc1ccc(N2C(=O)NC(=O)/C(=C/C=C/c3ccco3)C2=O)cc1 was read as FLuc counter -6%, ELG1 genotox 3%, SMN2 splice enh -4%, uPA surface inh -14%, NPC1 promoter act -4% and Rab9 prom act -1%.
Screening O=C(O)[C@@H](Br)[C@H](Br)C(=O)O returned SMN2 splice enh -3%[9.22 µM].
COc1ccc(-n2nc(C(=O)NCC(=O)N3CCC4(CC3)OCCO4)c3ccccc3c2=O)c(OC)c1 was read as FLuc counter 1.1µM*, ELG1 genotox inconclusive, uPA surface inh -11%, NPC1 promoter act inconclusive and Rab9 prom act inconclusive.
O=[N+]([O-])c1ccc2nc(CCCc3nc4ccc([N+](=O)[O-])cc4[nH]3)[nH]c2c1 was read as FLuc counter inconclusive, ELG1 genotox 3%, SMN2 splice enh -6%, uPA surface inh 1%, NPC1 promoter act 3% and Rab9 prom act 7%.
For O=C(CN1CCCCC1)c1ccccc1Cl the results were FLuc counter 19µM*, ELG1 genotox 4%, SMN2 splice enh -8%, uPA surface inh 2%, NPC1 promoter act 3% and Rab9 prom act 14%.
`CN1CCN(c2ccc(N)c(N3CCN(C)CC3)c2)CC1` gave FLuc counter -1%, ELG1 genotox 3%, SMN2 splice enh 5%, uPA surface inh 4%, NPC1 promoter act 6% and Rab9 prom act -3%.
COc1cc(OC)c(/C=C2\C(=O)Nc3ccccc32)c(OC)c1 was read as FLuc counter -12%, ELG1 genotox -30%, uPA surface inh 7.9µM*, NPC1 promoter act -28% and Rab9 prom act -26%.
Nc1ccccc1C(=O)OCCOc1ccccc1 was read as FLuc counter 0.6µM*, ELG1 genotox 0.92µM*, SMN2 splice enh 7.9µM*, uPA surface inh 10%, NPC1 promoter act 0.35µM* and Rab9 prom act 0.4µM*.
Screening CCOc1ccc(-c2cn3c(n2)sc2cc(C(=O)N4CCCC(C)C4)ccc23)cc1 (stereo unspecified) returned FLuc counter 4.3µM* and SMN2 splice enh 0%.
For Nc1nc2c(ncn2[C@@H]2O[C@H](CO)[C@@H](O)[C@@H]2O)c(=[SH+])[nH]1.O=[N+]([O-])c1ccc(O)[c]([Hg])c1 the results were SMN2 splice enh -99%[9.22 µM].
Screening c1ccc2c(c1)[nH]c1cnccc12 returned FLuc counter -8%, ELG1 genotox 1%, SMN2 splice enh -38%, uPA surface inh 8%, NPC1 promoter act 1% and Rab9 prom act -4%.
Screening Cc1ccc(-c2nc3ccc([N+](=O)[O-])cc3[nH]2)cc1 returned FLuc counter 0.85µM*, ELG1 genotox inconclusive, SMN2 splice enh 1.3µM*, uPA surface inh inconclusive, NPC1 promoter act 1.6µM* and Rab9 prom act 1.6µM*.
Cc1cc(/C=C2/C(=O)NC(=O)N(C)C2=O)c(C)n1-c1ccccc1 was read as FLuc counter 1.1µM*, ELG1 genotox -1%, SMN2 splice enh -4%, uPA surface inh 0%, NPC1 promoter act -1% and Rab9 prom act -3%.
For CCCC(=O)Cl the results were SMN2 splice enh -1%.
For CN1CCN(c2ccc(NC(=O)C(C)(C)C)cc2)CC1 the results were FLuc counter -13%, ELG1 genotox 11%, SMN2 splice enh -8%, uPA surface inh 4%, NPC1 promoter act 5% and Rab9 prom act 7%.
O=C(O)C[O][Sb][O]CC(=O)O was read as SMN2 splice enh 15%[9.22 µM].

From PubChem
